Values joined by “and” are separate entries in the source; they are usually repeats but may differ in a detail not shown here. Identical values can stand only once. Results filed as inconclusive are left out. Active and inactive are the calls of the source. Unless noted, calls follow the shape of the dose curve; as a rule, active = well fitted curve in the direction sought with a large enough effect; inconclusive = small, poorly fitted or top-dose-only effect, or another doubt; inactive = no such curve, though single readings can be large; an effect the other way counts as inactive or inconclusive.
How the values were obtained:
[1] = molecular target: Alpha-galactosidase A (Homo sapiens) (UniProt P06280); assay: Counterscreen for Glucocerebrosidase Inhibitors: qHTS Assay for Human alpha-Galactosidase at pH 4.5 (AID 992); also: 0% is about no effect
How it was run: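 Fluorogenic 1536-well qHTS at pH 4.5 (citrate, Tween-20): 2 nM enzyme, 80 uM 4-MU-alpha-galactoside, 20 min room temperature, NaOH/glycine stop. Titration 0.7 nM to 77 uM, data normalized to no-enzyme and full-activity controls, Hill-fitted AC50.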

[2] = molecular target: alpha-glucosidase (Oryza sativa, rice) (UniProt Q653V4); assay: Counterscreen for Glucocerebrosidase Inhibitors: qHTS Assay for Rice alpha-Glucosidase at pH 5.0 (AID 997);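 also: 0% = full activity with enzyme and -100% = basal without enzyme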
How it was run: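 Endpoint fluorogenic assay at pH 5.0: compounds (0.7 nM to 77 uM) titrated against 4 nM rice enzyme and 400 uM 4-MU-alpha-glucoside for 20 min at room temperature; NaOH/glycine stop, read ex 365/em 440 nm, Hill-fitted AC50.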

[3] = qHTS Assay for Lipid Storage Modulators (AID 1519; calls by dose curve; as to activity change, negative = inhibition: % is scaled to controls: 0 for no effect and ±100 for the full control effect); details: Drosophila S3 cells, BODIPY lipid droplet/cell ratio, laser cytometry, cells loaded with oleic acid
How it was run: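 Cells seeded at 5,000 per well were treated with compounds over a concentration series and loaded with oleic acid (400 uM, as added). Lipid droplet fluorescence (488 nm excitation, 500-530 nm channel) was read by laser-scanning cytometry and normalized to 20 uM Triacsin C.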

[4] = molecular target: DNA repair nuclease/redox regulator APEX1 (Homo sapiens) (UniProt P27695); assay: qHTS Validation Assay for Inhibitors of the Human Apurinic/apyrimidinic Endonuclease 1 (APE1) (AID 1705;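 also: TAMRA fluorescence gain over two minutes as APE1 cuts a quenched THF abasic duplex; % is scaled to controls: 0 for no effect and ±100 for the full control effect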)
How it was run: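 qHTS, 1536-well. APE1 + cpd 15 min RT → 50 nM TAMRA/BHQ-2 THF-abasic dsDNA substrate → kinetic fluorescence, 3 reads/60 s; delta(read3−read1) = reaction progress. No-enzyme buffer = negative control.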

[5] = Counterscreen for APE1 Inhibitors: Fluorescent Dye Displacement Validation Assay (AID 1707);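 also: plate controls were ThO with dsDNA and no compound for no effect and ThO without dsDNA for full effect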
How it was run: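 Counterscreen flags promiscuous DNA binders: compounds displacing ThO from duplex DNA (abasic THF site, 50 nM) reduce 540 nm emission (480 nm excitation). ThO 250 nM final; Tris-HCl pH 7.5 with NaCl, MgCl2 and Tween-20.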

[6] = molecular target: Endonuclease 4 (Escherichia coli (strain K12)) (UniProt P0A6C1); assay: Counterscreen for APE1 Inhibitors: qHTS Validation Assay for Inhibitors of Endonuclease IV (AID 1708); also: % is scaled to controls: 0 for no effect and ±100 for the full control effect
How it was run: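 The reaction buffer contained 50 mM Tris-HCl pH 7.5, 50 mM NaCl, 2 mM MgCl2, 1 mM DTT and 0.01% Tween-20. Incision of a 50 nM fluorophore/quencher THF substrate by 2 nM enzyme was measured kinetically.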

[7] = qHTS for differential inhibitors of proliferation of Plasmodium falciparum line 7G8 (AID 1815);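 also: parasite growth measured after three days of incubation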; also: potency is read from the fitted curve at half-maximal effect;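 as to activity change, negative = inhibition: plate controls were vehicle wells for no effect and reference inhibitor wells for full effect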
[8] = qHTS for differential inhibitors of proliferation of Plasmodium falciparum line GB4 (AID 1816); details: Potency: Plasmodium falciparum GB4 proliferation inhibition;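 also: parasite growth measured after 72 h incubation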; also: potency is read from the fitted curve at half-maximal effect;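 as to activity change, negative = inhibition: 0% = vehicle DMSO and -100% = reference inhibitor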
[9] = qHTS for differential inhibitors of proliferation of Plasmodium falciparum line 3D7 (AID 1876); also: potency is read from the fitted curve at half-maximal effect
[10] = qHTS for differential inhibitors of proliferation of Plasmodium falciparum line Dd2 (AID 1882); details: Potency: Plasmodium falciparum Dd2 proliferation inhibition; also: nearly all actives have a fitted effect of over 65% in size; also: potency is read from the fitted curve at half-maximal effect;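 as to activity change, negative = inhibition: compound exposure of 72 h on infected erythrocytes; plate controls were DMSO vehicle for no effect and 0.29 µM artemisinin for full effect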
How it was run: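 RBC culture, 0.3% parasitemia / 2.5% Hct final; cpd added by pin tool in DMSO; 72 h, 37 C, 5% CO2; lysis buffer + SYBR Green I, o/n RT dark; FI 485/535; norm. to artemisinin 0.29 uM and DMSO.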

[11] = qHTS for differential inhibitors of proliferation of Plasmodium falciparum line HB3 (AID 1886); details: Potency: Plasmodium falciparum HB3 proliferation inhibition;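 also: parasites grown with compound for 72 h before SYBR Green readout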; also: potency is read from the fitted curve at half-maximal effect;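 as to activity change, negative = inhibition: plate controls were vehicle for no effect and reference inhibitor for full effect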
[12] = qHTS for differential inhibitors of proliferation of Plasmodium falciparum line D10 (AID 1877);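 also: parasites grown with compound for 72 h before DNA staining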; also: potency is read from the fitted curve at half-maximal effect;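 as to activity change, negative = inhibition: plate controls were vehicle wells for no effect and reference inhibitor wells for full effect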
[13] = qHTS for differential inhibitors of proliferation of Plasmodium falciparum line W2 (AID 1883); details: Potency: Plasmodium falciparum W2 proliferation inhibition;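 also: parasites grown with compound for 72 h before lysis and staining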; also: potency is read from the fitted curve at half-maximal effect;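 as to activity change, negative = inhibition: 0% = vehicle wells and -100% = control inhibitor wells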
[14] = Cell Viability - LYMP2-020 (AID 986);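 also: plate controls were DMSO only for no effect and tetraoctylammonium bromide at 92 µM for full effect; nearly all actives have a fitted effect of over 55% in size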
How it was run: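 qHTS, 2500 cells/well; 5 hr then 24 hr compound exposure, 37 C; CellTiter-Glo luminescence after 30 min RT; ATP decrease taken as cytotoxicity; AC50 via Hill equation; tetraoctylammonium bromide positive control.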

[15] = Cell Viability - LYMP2-022 (AID 987);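 also: 0% = DMSO alone and full effect = tetraoctylammonium bromide at 92 µM; nearly all actives have a fitted effect of over 55% in size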
How it was run: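 Luminescent ATP read-out (CellTiter-Glo, 30 min, RT) after 24 hr, 37 C compound exposure of 2500 human lymphoblastoid cells/well in complete medium. Cytotoxicity taken as concentration-dependent ATP loss; AC50 from standard Hill equation.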

[16] = Cell Viability - LYMP2-024 (AID 988);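 also: plate controls were DMSO only for no effect and 92 µM tetraoctylammonium bromide for full effect; nearly all actives have a fitted effect of over 60% in size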
How it was run: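 ATP-based luminescence (CellTiter-Glo, 30 min RT) after 24 h compound exposure at 37 C of 2500 lymphoblastoid cells/well; decrease in ATP taken as cytotoxicity. qHTS concentration-response fitted to standard Hill equation for AC50.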

[17] = Cell Viability - LYMP2-026 (AID 989); also: % is scaled to controls: 0 for no effect and ±100 for the full control effect; nearly all actives have a fitted effect of over 50% in size
How it was run: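 qHTS cytotoxicity: 2500 cells/well, 5 hr 37 C, compound 24 hr 37 C, CellTiter-Glo 30 min RT, luminescence. Tetraoctylammonium bromide positive control. AC50 via standard Hill fit.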

[18] = Cell Viability - LYMP1-002 - Assay at 24 hr (AID 993); also: % is scaled to controls: 0 for no effect and ±100 for the full control effect
How it was run: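 CellTiter-Glo luminescence (intracellular ATP) after 24 h compound exposure, 37 C, in LYMP1-002 human lymphoblastoid cells; decreased ATP taken as cytotoxicity. AC50 from standard Hill fit of concentration-response curves.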

[19] = Cell Viability - LYMP1-002 - Assay at 40 hr (AID 994);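 also: 0% = DMSO only and full inhibition = 92 µM tetraoctylammonium bromide; nearly all actives have a fitted effect of over 60% in size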
How it was run: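 qHTS cytotoxicity; 2500 cells/well, 5 hr 37 C settle, compound 40 hr 37 C. CellTiter-Glo, 30 min RT, luminescence (ATP). Concentration-response, Hill fit → AC50. Pos. ctrl tetraoctylammonium bromide.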

[20] = measured here: cell count channel max response
[21] = measured here: lipid channel max response

Sequence of Alpha-galactosidase A (Homo sapiens) (P06280 whole entry, looked up): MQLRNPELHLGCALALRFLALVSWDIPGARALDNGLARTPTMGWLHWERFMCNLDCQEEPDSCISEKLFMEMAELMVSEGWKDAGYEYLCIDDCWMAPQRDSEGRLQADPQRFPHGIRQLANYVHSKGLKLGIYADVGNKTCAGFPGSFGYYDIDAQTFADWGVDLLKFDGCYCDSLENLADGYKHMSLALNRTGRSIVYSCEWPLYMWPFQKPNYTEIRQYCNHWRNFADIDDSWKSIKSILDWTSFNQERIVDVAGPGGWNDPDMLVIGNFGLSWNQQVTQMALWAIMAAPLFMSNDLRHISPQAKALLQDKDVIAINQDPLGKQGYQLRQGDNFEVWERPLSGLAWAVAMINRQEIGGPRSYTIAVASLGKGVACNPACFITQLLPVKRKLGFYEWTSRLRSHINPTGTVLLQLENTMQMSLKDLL
Sequence of DNA repair nuclease/redox regulator APEX1 (Homo sapiens) (P27695 whole entry, looked up): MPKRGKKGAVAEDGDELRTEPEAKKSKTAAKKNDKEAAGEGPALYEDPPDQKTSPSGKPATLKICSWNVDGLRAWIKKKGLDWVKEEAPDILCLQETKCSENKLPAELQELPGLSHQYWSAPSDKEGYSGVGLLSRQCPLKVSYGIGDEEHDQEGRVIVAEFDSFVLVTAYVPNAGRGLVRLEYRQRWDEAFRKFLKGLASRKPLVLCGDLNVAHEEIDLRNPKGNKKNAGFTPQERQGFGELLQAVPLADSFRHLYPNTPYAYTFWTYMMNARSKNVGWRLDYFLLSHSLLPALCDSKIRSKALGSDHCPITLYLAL

Cc1[nH]c(=O)c(C#N)cc1-c1ccc2nccn2c1
inactive: outcome [1] | outcome [2] | activity change, negative = inhibition ([3]; at 57.5 µM (top of the series)) -1.62% | outcome [4] | outcome [5] | outcome [6] | Potency [7] | Potency [8] | Potency [9] | Potency [10] | Potency [11]
25.3%: max response [3, 20]
21.7%: max response [3, 21]

CC(C[N+](C)(C)C)OC(N)=O (configuration not stated)
-6.21%: max response [3, 21]
inactive: activity change, negative = inhibition ([3]; at 57.5 µM (top of the series)) 0.608% | outcome [4] | outcome [5] | outcome [6] | Potency [7] | Potency [8] | Potency [9] | Potency [12] | Potency [10] | Potency [11]
-11.2%: max response [3, 20]

Cc1ccccc1C(OCCN(C)C)c1ccccc1 (configuration not stated)
-31.3%: max response [3, 20]
active: Potency [7] 3.98 µM | Potency [13] 0.708 µM
inactive: activity change, negative = inhibition ([3]; at 57.5 µM (top of the series)) -0.936% | outcome [4] | outcome [5] | outcome [6] | Potency [12]
-33.7%: max response [3, 21]

CCn1cc(C(=O)O)c(=O)c2cc(F)c(N3CCNC(C)C3)c(F)c21 (configuration not stated)
26.1%: max response [3, 21]
inactive: activity change, negative = inhibition ([3]; at 57.5 µM (top of the series)) 5.34% | outcome [4] | outcome [5]
active: Potency [9] 11.2 µM | Potency [13] 10 µM
16.3%: max response [3, 20]

C1COC(NC(C2CC2)C2CC2)=N1
3.69%: max response [3, 20]
inactive: outcome [1] | outcome [2] | activity change, negative = inhibition ([3]; at 25.7 µM (top of the series)) -4.99% | outcome [4] | outcome [5] | outcome [6]
active: Potency [7] 7.94 µM | Potency [13] 14.1 µM | Potency [11] 10 µM
-12.8%: max response [3, 21]

c1ccc([C@H]2CN3CCSC3=N2)cc1
20.7%: max response [3, 21]
21.4%: max response [3, 20]
inactive: activity change, negative = inhibition ([3]; at 57.5 µM (top of the series)) 0.161% | outcome [4] | outcome [5] | outcome [6] | Potency [7] | Potency [9] | Potency [12] | Potency [10] | Potency [11]

C[C@]12CCC(=O)C=C1CC[C@@H]1[C@@H]2[C@@H](O)C[C@@]2(C)[C@H]1CC[C@]2(O)C(=O)CO
inactive: outcome [1] | outcome [2]

O=c1n(CCCN2CCN(c3cccc(Cl)c3)CC2)nc2ccccn12
37% and -15.6%: max response [3, 21]
20.6% and -14.9%: max response [3, 20]
inactive: outcome [1] | outcome [2] | activity change, negative = inhibition ([3]; at 57.5 µM (top of the series)) 10.8% and -2.4% | outcome [4] | outcome [5] | outcome [6] | Potency [9] | Potency [12] | Potency [10] | Potency [11]

O=c1[nH]cnc2[nH]ncc12
12.9% and 60.4%: max response [3, 21]
inactive: outcome [14] | outcome [15] | outcome [16] | outcome [17] | outcome [1] | outcome [18] | outcome [19] | outcome [2] | activity change, negative = inhibition ([3]; at 57.5 µM (top of the series)) 3.88% and -0.195% | outcome [4] | outcome [5] | outcome [6] | Potency [7] | Potency [8] | Potency [9] | Potency [12] | Potency [10] | Potency [13] | Potency [11]
3.2% and 58%: max response [3, 20]

CCOC(=O)N1CCC(=C2c3ccc(Cl)cc3CCc3cccnc32)CC1
11.7%: max response [3, 21]
1.57%: max response [3, 20]
active: Potency [7] 2.24 µM | Potency [8] 10 µM | Potency [9] 12.6 µM | Potency [12] 10 µM | Potency [10] 10 µM | Potency [13] 5.01 µM | Potency [11] 10 µM
inactive: outcome [1] | outcome [2] | activity change, negative = inhibition ([3]; at 57.5 µM (top of the series)) 3.85% | outcome [4] | outcome [5] | outcome [6]

O=NN(CCCl)C(=O)NCCCl
-3.08%: max response [3, 20]
inactive: outcome [1] | outcome [2] | activity change, negative = inhibition ([3]; at 57.5 µM (top of the series)) -2.32% | outcome [4] | outcome [5] | Potency [7] | Potency [8] | Potency [9] | Potency [10] | Potency [13] | Potency [11]
-6.13%: max response [3, 21]

CN1CCN(CCCN2c3ccccc3Sc3ccc(C(F)(F)F)cc32)CC1
inactive: outcome [1] | outcome [2] | activity change, negative = inhibition ([3]; at 25.7 µM (top of the series)) -6.05% | activity change, negative = inhibition ([3]; at 57.5 µM (top of the series)) 7.35% | outcome [4] | outcome [5]
-20.9% and 29.4%: max response [3, 21]
-17.1% and 19.1%: max response [3, 20]
active: Potency [7] 3.98 µM | Potency [8] 4.47 µM | Potency [9] 7.08 µM | Potency [12] 11.2 µM | Potency [10] 12.6 µM | Potency [13] 4.47 µM | Potency [11] 7.94 µM

O=C1CCc2cc(OCCCCc3nnnn3C3CCCCC3)ccc2N1
inactive: outcome [1] | outcome [2] | activity change, negative = inhibition ([3]; at 57.5 µM (top of the series)) -9.74% | outcome [4] | outcome [5] | Potency [10]
-20.7%: max response [3, 20]
active: Potency [7] 14.1 µM
-27.2%: max response [3, 21]

Nc1nc2c(ncn2COCCO)c(=O)[nH]1
inactive: outcome [1] | outcome [2] | outcome [4] | outcome [5] | outcome [6] | Potency [7] | Potency [8] | Potency [9] | Potency [12] | Potency [10] | Potency [11]

CC(C)(Sc1ccc(CCN(CCCCC2CCCCC2)C(=O)NC2CCCCC2)cc1)C(=O)O
inactive: outcome [1] | outcome [2] | activity change, negative = inhibition ([3]; at 57.5 µM (top of the series)) -0.767% | outcome [4] | outcome [5] | Potency [9] | Potency [12] | Potency [10] | Potency [11]
16.5%: max response [3, 20]
13.3%: max response [3, 21]

CCCC(CCC)C(=O)O
inactive: outcome [14] | outcome [15] | outcome [16] | outcome [17] | outcome [1] | outcome [18] | outcome [19] | outcome [2] | activity change, negative = inhibition ([3]; at 57.5 µM (top of the series)) 7.45% | outcome [4] | outcome [5] | outcome [6]
36.2%: max response [3, 21]
23.9%: max response [3, 20]

CNC[C@H](O)c1cccc(O)c1
21.2%: max response [3, 21]
inactive: outcome [1] | outcome [2] | activity change, negative = inhibition ([3]; at 57.5 µM (top of the series)) 0.239% | outcome [4] | outcome [5] | outcome [6] | Potency [7] | Potency [8] | Potency [9] | Potency [12] | Potency [10] | Potency [13] | Potency [11]
20.5%: max response [3, 20]

NC(N)=NC(=O)c1nc(Cl)c(N)nc1N
inactive: outcome [15] | outcome [16] | outcome [17] | outcome [1] | outcome [18] | outcome [19] | outcome [2] | outcome [4] | outcome [6]

OC(CN1CCC(Cc2ccc(F)cc2)CC1)c1ccc(Cl)cc1 (configuration not stated)
inactive: outcome [1] | outcome [2] | outcome [4] | outcome [5] | outcome [6]
active: Potency [7] 0.501 µM | Potency [8] 0.355 µM | Potency [9] 1.26 µM | Potency [12] 2.51 µM | Potency [10] 1.26 µM | Potency [13] 0.282 µM | Potency [11] 1.41 µM
